Only some compounds are listed: those with a hit (about 2.7% of all), similar ones and a draw of the others.
Mcl1 Bid PPI: disrupts binding of human Mcl-1 to Bid peptide | TR-FRET Mcl-1/Bid-Dy647 peptide binding, 1536-well | inhibition, % at 21.7 µM | Q07820 | 220,000 tested, 0.97% active | AID 1021;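 active = compounds that cut the binding signal by more than half at the single screening dose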;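 also: His-tagged Mcl-1 with europium anti-His antibody binding Bid BH3 peptide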
Target sequence (Q07820 whole entry, looked up): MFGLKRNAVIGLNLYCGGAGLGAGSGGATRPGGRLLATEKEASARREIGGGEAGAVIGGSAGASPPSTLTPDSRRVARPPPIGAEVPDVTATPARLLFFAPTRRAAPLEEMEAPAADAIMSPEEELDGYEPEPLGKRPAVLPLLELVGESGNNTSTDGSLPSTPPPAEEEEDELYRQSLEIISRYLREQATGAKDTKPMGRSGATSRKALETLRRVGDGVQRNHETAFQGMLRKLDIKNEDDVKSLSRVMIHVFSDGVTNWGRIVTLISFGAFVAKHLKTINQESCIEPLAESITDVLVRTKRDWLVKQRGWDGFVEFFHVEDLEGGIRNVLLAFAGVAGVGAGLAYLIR
Mcl1 Noxa PPI: disrupts binding of human Mcl-1 to Noxa peptide | 220,000 tested, 1.5% active | TR-FRET Mcl-1/Noxa peptide binding, 2 h | inhibition, % at 21.7 µM | Q07820;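 active = compounds that cut the protein-peptide binding signal by more than 50% relative to plate controls in a single-dose test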;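 also: His-tagged Mcl-1 with rhodamine Noxa BH3 peptide and terbium anti-His antibody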
Pf gamet viab: inhibitors of late stage P. falciparum gametocyte viability. P. falciparum stage V gametocytes, ATP luminescence, 24 h. 150,000 tested, 0.065% active. AID 743093. inhibition, % at 10.9 µM;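 active = inhibition above the mean plus 3 SD of compounds within the control limits, set per campaign, cut at about 38% in these data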
Bim-Mcl-1: inhibitors of Bim-Mcl-1 interaction, human | AID 1009 | 190,000 tested, 0.1% active | inhibition, % at 10 µM | Q07820 | Bead-based flow cytometry, Bim peptide-Mcl-1 binding; in the data active = inhibition above about 40%
eIF4E-4G inh: inhibitors of eIF4E and eIF4G interaction in translation initiation; P63073+Q04637; TR-FRET eIF4E-eIF4GI(517-606) binding, 2 h; inhibition, % at 21.7 µM; 220,000 tested, 0.37% active; AID 782;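 active = inhibition above about 30%, limit read from the data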
14-3-3 Bad inh: disrupts binding of bovine 14-3-3 zeta to phospho-Bad peptide | TR-FRET 14-3-3zeta/Dy647-pBad peptide displacement, 1 h | AID 781 | P63103 | inhibition, % at 21.7 µM | 220,000 tested, 0.71% active;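 active = inhibition above about 70%, limit read from the data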
Target sequence (P63103 whole entry, looked up): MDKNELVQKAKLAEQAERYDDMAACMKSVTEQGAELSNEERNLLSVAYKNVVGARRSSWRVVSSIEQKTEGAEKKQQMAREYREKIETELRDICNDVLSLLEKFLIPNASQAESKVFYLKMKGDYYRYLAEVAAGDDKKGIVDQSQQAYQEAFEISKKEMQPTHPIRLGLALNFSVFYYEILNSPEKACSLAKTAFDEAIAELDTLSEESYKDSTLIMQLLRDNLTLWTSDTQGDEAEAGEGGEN
Each line names hits and unclear results; the compound was inactive in the other large screens; [ ] = another dose, or the depositor's remark.

OC(COCc1ccc(Cl)cc1)CN1CCN(c2ccccn2)CC1 (configuration not stated)	none
CC1(OC(=O)c2ccc(Cl)nc2)C(=O)C=C2C=C3CCCN3C=C2C1=O (configuration not stated)	Mcl1 Noxa PPI 58.7 (no result: Bim-Mcl-1)
Cc1ccc(C(=O)NNC(=O)CCn2nnc3ccccc32)cc1	none
O=[N+]([O-])c1ccccc1CN1CCN(S(=O)(=O)c2ccccc2)CC1	none (no result: Mcl1 Bid PPI, Mcl1 Noxa PPI, Bim-Mcl-1, eIF4E-4G inh, 14-3-3 Bad inh)
Cc1cc(NC(=O)CCCn2cc([N+](=O)[O-])cn2)n(Cc2ccc(F)cc2)n1	none
O=Cc1cccn1-c1cccc([N+](=O)[O-])c1	none
O=Cc1ccccc1OCc1ccc2c(c1)OCO2	none (no result: Mcl1 Bid PPI, Mcl1 Noxa PPI, Bim-Mcl-1, eIF4E-4G inh, 14-3-3 Bad inh)
CCCCn1nc(NC(=O)c2cccs2)c2cc3ccccc3nc21	none
O=C(Nc1cccc(C(=O)N2CCCc3ccccc32)c1)c1ccccc1	none (no result: Mcl1 Bid PPI, Mcl1 Noxa PPI, Bim-Mcl-1, eIF4E-4G inh, 14-3-3 Bad inh)
O=C1C2C3C=CC(CC3)C2C(=O)N1/N=C/c1ccc(O)c(O)c1 (configuration not stated)	none (no result: Pf gamet viab)
COc1ccc(/C=N/NS(=O)(=O)c2ccccc2)cc1OC(=O)c1ccc(C)cc1	Mcl1 Bid PPI 86
Cc1c(O)ccc(/C=N/Nc2nc(-c3cccnc3)nc3ccccc23)c1O	Mcl1 Noxa PPI 89 (no result: Bim-Mcl-1)
COC(=O)C1=C(C(=O)OC)C(c2cc(Cl)ccc2O)c2sc(=O)[nH]c2S1 (configuration not stated)	Mcl1 Noxa PPI 78.7 (no result: Pf gamet viab)
CC1=CC(C)(C)Nc2ccccc21	Mcl1 Noxa PPI 67.4
COc1ccc(C(c2c(C)[nH]n(C(N)=S)c2=O)C(C#N)C#N)cc1 (configuration not stated)	none (no result: Pf gamet viab)
CC(=O)N1CCN(c2ccc(NCc3ccc(C)cc3)cc2)CC1	Mcl1 Noxa PPI 52.9
NS(=O)(=O)c1ccc(N/N=C/c2ccc(O)c(O)c2O)c([N+](=O)[O-])c1	Mcl1 Bid PPI 95.4, eIF4E-4G inh 78.3, 14-3-3 Bad inh 89.0 (no result: Bim-Mcl-1)
Cc1ccc(CN2CCN(C(=O)CC(C)C)CC2)cc1	none (no result: Mcl1 Bid PPI, Mcl1 Noxa PPI, Bim-Mcl-1, eIF4E-4G inh, 14-3-3 Bad inh)
Cc1nc(CC(=O)N2CCN(c3cccc(C)c3C)CC2)cs1	none
CCc1cc(OCCCCNCc2ccccc2)ccc1Cl	none
COc1cc(-c2nc(-c3ccc(NC(=O)c4ccc(Br)o4)cc3)no2)cc(OC)c1OC	Mcl1 Bid PPI 68
Cc1cc(NS(=O)(=O)c2ccc(NC(=O)C(F)(F)F)cc2)nc(C)n1	none (no result: Mcl1 Bid PPI, Mcl1 Noxa PPI, Bim-Mcl-1, eIF4E-4G inh, 14-3-3 Bad inh)
O=C(CNc1ccccc1)NNC1=NCCC1	14-3-3 Bad inh 89
CC(C)CNC(=O)c1c(N)n(/N=C/c2ccccn2)c2nc3ccccc3nc12	Mcl1 Bid PPI 55.9 (no result: Pf gamet viab)
Cc1c(C)c2ccc(OCC(=O)N3CCOCC3)c(C)c2oc1=O	none
COC(=O)c1cc(NC(=S)NCc2ccc(Cl)cc2)cc(C(=O)OC)c1	Mcl1 Bid PPI 96.6 (no result: Pf gamet viab)
Clc1ccc(-c2ccc(CNCc3ccccn3)o2)cc1	none (no result: Mcl1 Bid PPI, Mcl1 Noxa PPI, Bim-Mcl-1, eIF4E-4G inh, 14-3-3 Bad inh)
COc1cccc(C(=O)NC2CC3CCCC(C2)N3CC(=O)Nc2ccc(N(C)C)cc2)c1 (configuration not stated)	none
CCC(C)(C)n1nnnc1CN(Cc1ccco1)Cc1cc2cc3c(cc2[nH]c1=O)OCO3	none (no result: Pf gamet viab, eIF4E-4G inh, 14-3-3 Bad inh)
COc1cc(/C=C(/C#N)C(=O)Nc2ccc(C)cc2)ccc1Oc1nc(Cl)ncc1F	none
CN1CCC(NC(=O)c2ccncc2)CC1	none (no result: Pf gamet viab)
O=C(NCc1cccnc1)c1cccc(S(=O)(=O)N2CCCCC2)c1	none (no result: Pf gamet viab)
Cc1nn(-c2ccccc2)c(C)c1/C=N/n1c(-c2ccc(Cl)cc2)n[nH]c1=S	Mcl1 Noxa PPI 52.7
O=C(Cc1cccs1)Nc1ccc(S(=O)(=O)N2CCCCC2)cc1	Mcl1 Noxa PPI 66
COc1ccc(-c2noc(CSc3nc(N)c(-c4ccccc4)c(=O)[nH]3)n2)cc1OC	eIF4E-4G inh 46[fluorescence artefact?] (no result: Pf gamet viab)
Cc1cc(N)ccc1N1CCCC1	Mcl1 Noxa PPI 83, eIF4E-4G inh 45[fluorescence artefact?], 14-3-3 Bad inh 97[fluorescence artefact?] (no result: Pf gamet viab)
Cc1c(-n2cccc2C=O)cccc1[N+](=O)[O-]	eIF4E-4G inh 86.4
NS(=O)(=O)c1ccc(NC2=CC(c3ccc([N+](=O)[O-])cc3)N(c3ccc(S(N)(=O)=O)cc3)C2=O)cc1 (configuration not stated)	none (no result: Bim-Mcl-1)
O=C(/C=C\c1ccco1)c1ccc(NC(=O)c2ccco2)cc1	Mcl1 Noxa PPI 76 (no result: Pf gamet viab)
CCC(C)(C)n1nnnc1C(c1cccnc1)N1CCN(c2cccc(C(F)(F)F)c2)CC1 (configuration not stated)	none (no result: Pf gamet viab)
O=S(=O)(c1cccs1)N1CCCc2cccc(O)c21	14-3-3 Bad inh 74 (no result: Pf gamet viab)
CC(=O)c1ccc2c(c1)C1C=CCC1C(c1ccc(S(=O)(=O)N3CCOCC3)cc1)N2 (configuration not stated)	none
CCC1(C(=O)OC)CCc2c(cc(OC)c3ccccc23)C1=O (configuration not stated)	Mcl1 Noxa PPI 88 (no result: Pf gamet viab, Bim-Mcl-1)
C=CCN(C(=O)c1ccc(Cl)cc1)c1ccccc1C(=O)NCC(=O)O	none (no result: Bim-Mcl-1)
O=C1c2ccccc2C(=O)C1Cc1cccc2ccccc12	Mcl1 Bid PPI 89.3 (no result: Pf gamet viab)
O=C(Nc1ccccc1)c1nc2ccccc2s1	none
CC(=O)N1CCc2c(sc(NC(=O)c3ccc([N+](=O)[O-])o3)c2C#N)C1	Mcl1 Noxa PPI 53.2
Cc1cccc(NC2=C(NC(=O)c3ccccc3)C(=O)c3ccccc3C2=O)c1	Mcl1 Noxa PPI 93.8
COc1cc2c(cc1OC)CN(C(=S)Nc1ccccc1Cl)CC2	none
O=C(Nc1nc(-c2ccccn2)cs1)C1CC(=O)N(c2ccc3c(c2)OCCO3)C1 (configuration not stated)	Mcl1 Noxa PPI 71
Cc1cccc(NC(=O)CN2C(=O)S/C(=C\c3ccc(-c4cccc(C(=O)O)c4C)o3)C2=O)c1	none
COc1ccc(N2CCN(C(c3cc(OC)ccc3OC)c3nnnn3CC3CCCO3)CC2)cc1 (configuration not stated)	Mcl1 Noxa PPI 59.8
Cc1sc2nc3c4ccccc4c(NCc4ccco4)nn3c(=O)c2c1C	Mcl1 Noxa PPI 67 (no result: Pf gamet viab)
COc1ccc(CCN2C(=O)CS/C2=N\NC(=O)c2cccs2)cc1OC	none
COc1ccc(C(=O)NCC(=O)Nc2cccc(S(=O)(=O)NCc3ccco3)c2)cc1OC	none
CN1CCN(CCCN2c3ccccc3Sc3ccc(Cl)cc32)CC1	Mcl1 Noxa PPI 77.2 (no result: Pf gamet viab)
CC1CCC2(CC1)NC(CO)(CO)CO2 (configuration not stated)	none (no result: Pf gamet viab)
C/C(N)=C(/C#N)C(=O)CSc1nc(C2CCCCC2)n(-c2ccccc2)n1	none
COc1ccc2nc(NC3=NCCC3)sc2c1	none (no result: Pf gamet viab)
COc1ccc(NC(=O)c2cc3cccc(OC)c3oc2=Nc2ccc(C(=O)O)cc2)cc1OC	Mcl1 Noxa PPI 77
COC(=O)C1=NN(C(=O)c2ccc(Cl)cc2)C(O)(c2ccccc2)C1 (configuration not stated)	none (no result: Pf gamet viab)
Cc1nn(C(=O)N(C)C)c(C)c1CN1C(=O)c2ccccc2C1=O	none (no result: Mcl1 Bid PPI, Mcl1 Noxa PPI, Bim-Mcl-1, eIF4E-4G inh, 14-3-3 Bad inh)
O=C(CC1NCCc2ccccc21)Nc1ccc(Cl)cc1 (configuration not stated)	none (no result: Pf gamet viab)
COc1ccc(NC(=O)c2ccc(CNc3c(N4CCCC4)c(=O)c3=O)cc2)cc1Cl	none (no result: Bim-Mcl-1)
COc1cc(/C=C2\SC(N)=NC2=O)ccc1OCC(=O)Nc1ccc(C)cc1	Mcl1 Bid PPI 61.3, 14-3-3 Bad inh 97.2[fluorescence artefact?]
CCS(=O)(=O)c1ccc2oc(Nc3ccc(C(C)C)cc3)nc2c1	eIF4E-4G inh 43.7 (no result: Pf gamet viab)

Screens as filed in PubChem.
